# Measurements taken from PubChem BioAssay.
# Unmarked numbers belong to inactive results. No rule for the calls is given here.
# Molecular target: Pantothenate synthetase (Mycobacterium tuberculosis (strain ATCC 25618 / H37Rv)) (UniProt P9WIL5)
# Experiment: Recombinant Mtb pantothenate synthetase (PanC) inhibitors, coupled enzyme, confirmatory (AID 375);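 also: 0% = full reaction with vehicle and 100% = no enzyme background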
# Conditions: coupled enzyme assay; at 10 µM, active compounds read high
# Pantothenate synthetase (Mycobacterium tuberculosis (strain ATCC 25618 / H37Rv)), sequence (P9WIL5 whole entry, looked up): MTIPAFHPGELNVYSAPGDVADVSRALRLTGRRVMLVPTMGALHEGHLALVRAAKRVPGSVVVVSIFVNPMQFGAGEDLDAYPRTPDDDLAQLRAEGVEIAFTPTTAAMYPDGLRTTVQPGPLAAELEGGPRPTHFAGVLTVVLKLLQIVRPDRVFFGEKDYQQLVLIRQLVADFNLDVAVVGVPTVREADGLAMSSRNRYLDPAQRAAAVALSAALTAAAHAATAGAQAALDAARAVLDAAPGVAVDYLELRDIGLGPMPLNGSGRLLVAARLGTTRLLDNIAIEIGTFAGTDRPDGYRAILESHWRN
row,Compound,inhibition [%]
1,O=c1n(CCCN2CCN(c3cccc(Cl)c3)CC2)nc2ccccn12,0
2,COC(=O)c1ccc(NC(=O)C2CC(=O)N(c3cc(C)ccc3C)C2)cc1 (stereo not given),5
3,O=C(O)CCc1ccc(-c2cccs2)n1NC(=O)c1ccco1,0
4,CCOc1cccc(C(=O)N2CCCCC2c2cccnc2)c1 (stereo not given),0
5,Cn1c(SCC(=O)c2cc3ccccc3o2)nnc1-c1ccccc1,1
6,Cc1ccc2[nH]c3c(=O)n(CCCN4CCN(C)CC4)cnc3c2c1,4
7,COc1ccc(-c2cc(C(=O)Nc3ccc(C)cc3)no2)cc1,0
8,CCn1c(=O)cc(OCC(=O)Nc2nc(C)cs2)c2ccccc21,0
9,CCCn1cc(SCC(=O)NCc2ccco2)c2ccccc21,3
10,CCn1cc(C(=O)Nc2cc3c(cc2NC(C)=O)OCCO3)c(=O)c2ccc(C)nc21,1
11,Cn1c(=O)c(=O)n(C)c2cc(S(=O)(=O)N3CCCCC3)ccc21,14
12,Cc1nc2sc(C(c3cccc(F)c3)N3CCOCC3)c(O)n2n1 (stereo not given),0
13,O=C(NCc1nnc(SCC(=O)N2CCC(Cc3ccccc3)CC2)o1)c1ccccc1F,0
14,O=S(=O)(Nn1cnnc1)c1ccccc1Cl,0
15,COC(=O)C1=C(C)NC(C)=C(C(=O)OC)C1C(=O)OC1CCCCC1=O (stereo not given),0
16,N=c1nc(N2CCCCC2)cc(N)n1O,0
17,Oc1cccc(Nc2nc(NCC3CCCO3)c3ccccc3n2)c1 (stereo not given),1
18,O=C(CSc1ccc(-c2ccccc2)nn1)N1CCOCC1,0
19,C1COC(NC(C2CC2)C2CC2)=N1,4
20,COc1ccccc1CCNC(=O)C1CCCO1 (stereo not given),0

row,Compound,inhibition [%]
1,CC(=O)N1CCN(S(=O)(=O)c2ccc(S(=O)(=O)NC3CC3)cc2)CC1,3
2,CCOCCCNC(=O)C1CCC(CNS(=O)(=O)c2cccc3nsnc23)CC1 (stereo not given),1
3,Cc1ccc(Cl)c(Nc2ccccc2C(=O)O)c1Cl,0
4,CCOC(=O)c1c(N)nn(C(=O)C(C)C)c1-c1ccccc1,0
5,CCC(Oc1ccc2ccccc2c1)C(=O)O (stereo not given),0
6,CCCCCc1c(O)nc(SCC(=O)NCC2CCCO2)[nH]c1=O (stereo not given),6
7,COC(=O)c1cccc(S(=O)(=O)N2CCN(c3nc4ccccc4s3)CC2)c1,2
8,Cc1cc(C)n(CC(=O)n2c3c(c4ccccc42)CCCC3)n1,2
9,CS(=O)(=O)Nc1ccc(S(=O)(=O)Nc2nccs2)cc1,0
10,CC(=O)c1ccc(NC(=O)CCc2c(C)nc3ncnn3c2C)cc1,4
11,CCOc1ccc(NC(=O)c2ccncc2)cc1,0
12,CN(C)c1ccc2c(c1)OC(N)=C(C#N)C2c1cccc(F)c1 (stereo not given),0
13,c1coc(-c2nnc(-c3cccs3)o2)c1,16
14,Cc1ccc(-c2cc(C(=O)NCCN3CCOCC3)no2)cc1,3
15,COc1cccc(OC)c1OCCNCCO,2
16,CCS(=O)(=O)c1nc2ccccc2n1CC(=O)N1CCCCC1,6
17,C=CCOC(=O)CC(NC(=O)c1ccccc1)c1ccccc1 (stereo not given),0
18,Cn1c(SCc2nc3ccccc3c(=O)[nH]2)nnc1-c1ccco1,13
19,Fc1ccc(-c2nnc(CN3CCN(c4ncc(C(F)(F)F)cc4Cl)CC3)o2)cc1,0
20,Cc1nc2ccccc2c2c1C(=O)N(CCC1=CCCCC1)C2=O,9
